Rows were chosen to be rich in hits. Some 1.2% of all compounds tested hit in one or more screens of this group.
VCAM1 TNFa inh = reduces TNF alpha induced VCAM1 expression in HUVEC; HUVEC TNFa-induced VCAM-1 immunofluorescence, high-content imaging; inhibition, % at 2 µM; 95,000 compounds, 0.48% hits;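 active means inhibition above the batch mean plus 3 SD, with images confirmed as a hit by eye, cut at about 37% in these data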
Phagocytosis inh = inhibitors of macrophage phagocytosis. J774A.1 macrophage IgG-bead phagocytosis, imaging. inhibition, % at 5 µM. 110,000 compounds, 0.07% hits. AID 1029;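 active means inhibition above the mean of the plate negative controls plus 5 SD, cut at about 13% in these data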;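 further: phagocytic index as fraction of beads internalized from green versus red external bead signal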
HUVEC tox TNFa = toxic to HUVEC cells under TNF alpha stimulation; AID 848; HUVEC TNFalpha-stimulated, Hoechst cell count, imaging; cell count reduction, % at 2 µM; 93,000 compounds, 0.17% hits;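 active means cell count reduction exceeding the screen mean by over 5 SD, scaled to untreated wells per plate, cut at about 78% in these data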;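 further: cells counted after 24 h of TNF alpha exposure following the 1 h pretreatment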
F-actin modifier = alters cytoskeleton assembly in HUVEC cells | inhibition, % at 2 µM | HUVEC TNFa F-actin phalloidin imaging, high content | 91,000 compounds, 0.18% hits | AID 836;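 active means inhibition above the batch mean plus 3 SD and confirmed as a hit by visual image inspection, cut at about 30% in these data, passing the limit was not always enough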
sdo1 growth = sdo1-depleted yeast growth rescue. S. cerevisiae sdo1-depleted JHY4D growth rescue, OD600 30 h; stronger effect = higher value; pdr5 snq2 efflux-pump mutant strain. z-score at 10 µM. 140,000 compounds, 0.21% hits;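 active means z-score above 3 at both the 24 hr and the 30 hr optical density reads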
E-sel TNF inh = blocks E-selectin expression induced by TNF alpha; HUVEC TNFa-induced E-selectin immunofluorescence, high content; inhibition, % at 2 µM; 120,000 compounds, 0.71% hits; AID 1246;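 active means inhibition above the batch mean plus 3 SD, and confirmed as a hit on visual image review, cut at about 43% in these data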
Hits are given with their value; n = inactive; x = no result shown.

SMILES | VCAM1 TNFa inh | Phagocytosis inh | HUVEC tox TNFa | F-actin modifier | sdo1 growth | E-sel TNF inh
COc1ccccc1NC(=O)CSc1nnc2ccc(-c3cccnc3)nn12 | x | x | x | x | x | 82.0
COc1ccc(Cn2c(CCC(=O)O)nc3cccnc32)cc1 | 93 | n | n | n | n | x
O=C(NC1CCCC1)C(c1ccc(F)cc1)N(Cc1ccc(F)cc1)C(=O)CCl (centres undefined) | x | n | x | x | n | n
O=c1cc(-c2ccccc2)c2ccccc2[nH]1 | n | n | n | n | n | 65
CC(=O)Nc1nc2n(n1)C(c1ccc(F)cc1)C=C(c1ccccc1)N2 (centres undefined) | n | n | n | 38 | n | n
O=C(COC(=O)c1ccc(O)cc1)Nc1ccccc1[N+](=O)[O-] | x | x | x | x | x | n
CC(C)CN(C(=O)CSc1nn(-c2ccc(Cl)cc2)c(=S)s1)C1CCS(=O)(=O)C1 (centres undefined) | x | n | x | x | n | n
COc1cc(C(=O)N(CCc2ccccc2)C2=CC3CCC(C2)N3C)cc(OC)c1OC (centres undefined) | n | x | n | n | n | n
Cc1ccccc1NC(=O)c1ccc(CSc2ncccn2)cc1 | n | x | n | n | n | 61
CCOC(=O)N1CCN(C(=O)c2ccc(Oc3ccc([N+](=O)[O-])cc3)cc2)CC1 | x | x | x | x | x | 61.9
CC(C)=C1SC(N2CCN(c3ccc(C)cc3)CC2)=NC1=O | n | x | n | n | n | 63
O=C(Nc1cccn2ncnc12)c1ccccc1 | n | x | n | n | n | n
CC(=O)c1cccc(Nc2nc(-c3cccc([N+](=O)[O-])c3)cs2)c1 | 39 | n | n | n | n | n
CN1CCN(S(=O)(=O)c2ccc(NC(=O)c3ccc(F)cc3)cc2)CC1 | n | n | n | n | n | 100.0
O=C(Nc1cc(Cl)ccc1Cl)c1ccc(-c2ccccc2)cc1 | x | n | x | x | n | n
Cc1c(Cl)cccc1NC(=S)N1CCN(S(=O)(=O)c2cccs2)CC1 | x | x | x | x | x | n
COc1ccc(NC(=O)Cn2c(=O)n(CC3CCCO3)c(=O)c3ccccc32)c(OC)c1 (centres undefined) | x | x | x | x | x | n
Cn1c(CCNC(=O)C2CCCCC2)nc2cc(NC(=O)c3cccs3)ccc21 | x | x | x | x | x | 63
COc1cc(C2C3=C(Nc4ncnn42)c2ccccc2CC3)cc(OC)c1OC (centres undefined) | 88 | n | n | n | n | x
O=C1CC(c2ccc(Cl)cc2)SC(N(c2ccccc2)c2ccccc2)=N1 (centres undefined) | x | x | x | x | n | x
Cc1cc(C)n(C(=O)/C(C#N)=N/Nc2cc(Cl)cc(Cl)c2)n1 | x | x | x | x | x | n
CCCCOc1ccc2ccccc2c1C=O | n | x | n | n | n | 52
OC1CCN(c2c3c(nc4cc(-c5ccc(F)cc5)nn24)CCC3)CC1 | n | n | n | n | n | n
O=c1c2c(-c3cccs3)csc2ncn1/N=C/c1ccc(OC(F)F)cc1 | n | n | n | n | n | n
COc1cccc(S(=O)(=O)Nc2ccc(C(=O)N3CCN(C(=O)c4ccco4)CC3)cc2)c1 | n | x | n | n | n | 97
SMILES | VCAM1 TNFa inh | Phagocytosis inh | HUVEC tox TNFa | F-actin modifier | sdo1 growth | E-sel TNF inh
CCn1nc([N+](=O)[O-])c(C(C#N)c2nc3ccccc3n2C)c(Cl)c1=O (centres undefined) | x | x | x | x | n | n
CCC(=O)Nc1cccc(NC(=O)c2cc3ccccc3o2)c1 | 86.1 | n | 86.8 | n | n | x
CCN1/C(=C2\C(=O)N(C)C(=S)N2C)C=Cc2ccccc21 | x | n | x | x | n | x
CCOc1ccccc1NC(=O)CSc1nnc2ccc(-c3cccnc3)nn12 | x | x | x | x | x | n
O=C(Cn1nnc(-c2ccc(Cl)cc2)n1)NC1CCN(Cc2ccccc2)CC1 | n | n | n | n | n | 100
Cc1cccc(C)c1NC(=O)CN(c1ccccn1)S(=O)(=O)c1ccccc1 | x | x | x | x | x | n
Cc1ccc(-c2nnc3ccc(SCC(=O)Nc4cc(C)on4)nn23)cc1 | n | n | n | 66 | n | n
CCN(CC(=O)NCc1ccccn1)S(=O)(=O)c1ccc(Cl)cc1 | n | n | 79 | n | n | n
Cc1c(NC(=O)CN2CCCC(C)C2)ccc2nsnc12 (centres undefined) | x | x | x | x | x | n
COc1ccc(OC)c(C(c2nnnn2CC2CCCO2)N2CCN(C)CC2)c1 (centres undefined) | n | n | n | n | n | n
O=C(CN1C(=O)NC2(CCCCCC2)C1=O)Nc1ccc2c(c1)CCC2 | x | x | x | x | x | n
CC1(C)CC(=O)C(C=NCC2CCCO2)=C(O)C1 (centres undefined) | n | n | n | n | n | 80
Cc1ccc(-c2nnn(CC(=O)NC3CCN(Cc4ccccc4)CC3)n2)cc1 | n | x | n | n | n | n
